In PubChem BioAssay one finds inhibition data, which are given here for 17 compounds.

In general, inhibition refers to the share of the control response that was lost under treatment.

Calls of active or inactive are those of the source. No rule for the calls is given here.

This assay deals with Pantothenate synthetase (Mycobacterium tuberculosis (strain ATCC 25618 / H37Rv)) (UniProt P9WIL5). Description: Recombinant Mtb pantothenate synthetase (PanC) inhibitors, coupled enzyme, confirmatory (AID 375).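 Also: 0% = full reaction with vehicle and 100% = no enzyme background.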 Particulars: coupled enzyme assay; at 10 µM, hits give high values.
Pantothenate synthetase (Mycobacterium tuberculosis (strain ATCC 25618 / H37Rv)), sequence (P9WIL5 whole entry, looked up): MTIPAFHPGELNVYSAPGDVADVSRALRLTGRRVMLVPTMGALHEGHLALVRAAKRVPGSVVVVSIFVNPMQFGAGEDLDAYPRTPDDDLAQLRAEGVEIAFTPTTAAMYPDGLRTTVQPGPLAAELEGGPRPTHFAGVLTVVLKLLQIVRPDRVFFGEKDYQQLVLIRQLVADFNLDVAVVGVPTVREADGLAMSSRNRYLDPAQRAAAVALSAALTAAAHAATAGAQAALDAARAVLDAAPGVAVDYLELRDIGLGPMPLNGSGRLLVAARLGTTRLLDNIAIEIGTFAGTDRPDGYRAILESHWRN
As to `O=S(=O)(NCCSc1ccccc1)c1cccs1`, the inhibition is 0% (inactive).

Turning to `CCn1c2ccccc2c2cc(NC(=O)Cc3ccc(S(=O)(=O)N4CCOCC4)s3)ccc21`, the inhibition is 0% (inactive).

Take `CCOC(=O)c1[nH]c(C)c(C(=O)NCC2CCCO2)c1C` (configuration not stated): the inhibition is 0% (inactive).

For `O=C(CC1(O)C(=O)Nc2ccccc21)c1ccc2c(c1)OCO2` (configuration not stated), the inhibition is 0% (inactive).

Regarding `COc1ccccc1NC(=O)CSC1CC(=O)N(c2ccc3c(c2)OCO3)C1=O` (configuration not stated), the inhibition was 0% (inactive).

`Cc1c(C(=O)OC(C)C)[nH]c2c1C(=O)CCC2`: the inhibition is 0% (inactive).

With `COc1ccc(-c2ccc(=O)n(Cc3cc(=O)n4ccccc4n3)n2)cc1`, the inhibition was 0% (inactive).

Turning to `Cc1occc1C(=O)N1CCN(Cc2ccccc2)CC1`, the inhibition was 0% (inactive).

`Cc1cc(Cl)ccc1OCC(=O)Nn1c(C)ccc1C`: the inhibition was 0% (inactive).

For the compound `CNC(=O)CC(C(=O)O)c1ccc(OC(C)C)cc1` (configuration not stated), the inhibition was 0% (inactive).

Regarding `CC1CCCCN1C(=O)Cn1nnc(-c2cccnc2)n1` (configuration not stated), the inhibition is 0% (inactive).

For the compound `CCOC(=O)CN(C(=O)c1ccccc1)c1ccccc1C`, the inhibition was 0% (inactive).

As for `CSc1cccc(NS(=O)(=O)c2ccccc2)c1`, the inhibition was 0% (inactive).

`O=C(NC1CCCc2ccccc21)c1ccc(CNc2c(N3CCOCC3)c(=O)c2=O)cc1` (configuration not stated): the inhibition is 0% (inactive).

Consider `CC(CCc1ccccc1)NC(=O)C1CCN(S(=O)(=O)c2cnc[nH]2)CC1` (configuration not stated), for which the inhibition is 4% (inactive).

In the case of `COc1ccc2c(c1)CCc1c(C(=O)N3CC4(C)CC3CC(C)(C)C4)noc1-2` (configuration not stated), the inhibition was 0% (inactive).

For `Cc1cc(NC(=O)Cn2cnc3c(cnn3C(C)(C)C)c2=O)no1`, the inhibition is 3% (inactive).
